This is a sample that favours compounds with a hit; in the whole collection about 2.9% have one here.
14-3-3 Bad inh: disrupts binding of bovine 14-3-3 zeta to phospho-Bad peptide. TR-FRET 14-3-3zeta/Dy647-pBad peptide displacement, 1 h. AID 781. hit rate 0.71% among 220,000. P63103. inhibition, % at 21.7 µM;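 active = inhibition above about 70%, limit read from the data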;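 note: 0% = full 14-3-3 plus peptide FRET controls and 100% = background without 14-3-3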
Mcl-1 Bim block: inhibitors of Bim-Mcl-1 interaction, human | Q07820 | hit rate 0.1% among 190,000 | inhibition, % at 10 µM | Bead-based flow cytometry, Bim peptide-Mcl-1 binding; in the data active = inhibition above about 40%;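 note: 0% = no compound tracer wells and 100% = peptide blocker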
Mcl1 Noxa PPI: Mcl-1/Noxa interaction inhibition. TR-FRET Mcl-1/Noxa peptide binding, 2 h. Q07820. inhibition, % at 21.7 µM. AID 1022. hit rate 1.5% among 220,000;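 active = compounds that cut the protein-peptide binding signal by more than 50% relative to plate controls in a single-dose test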;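 note: His-tagged Mcl-1 with rhodamine Noxa BH3 peptide and terbium anti-His antibody; 0% = Mcl-1 plus Noxa peptide wells and 100% = peptide-only wells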
Pf gamet viab: inhibitors of late stage P. falciparum gametocyte viability | P. falciparum stage V gametocytes, ATP luminescence, 24 h | inhibition, % at 10.9 µM | hit rate 0.065% among 150,000;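 active = inhibition above the mean plus 3 SD of compounds within the control limits, set per campaign, cut at about 38% in these data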;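 note: 0% = DMSO wells and 100% = medium only without gametocytes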
Mcl1-Bid inh: Mcl-1/Bid interaction inhibition. Q07820. TR-FRET Mcl-1/Bid-Dy647 peptide binding, 1536-well. inhibition, % at 21.7 µM. hit rate 0.97% among 220,000. AID 1021;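 active = compounds that cut the binding signal by more than half at the single screening dose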;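 note: His-tagged Mcl-1 with europium anti-His antibody binding Bid BH3 peptide; 0% = Mcl-1 plus peptide wells and 100% = peptide-only wells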
Hck-Nef inh: blocks Nef-activated human Hck kinase; P08631; inhibition, % at 20 µM; Recombinant Hck-YEEI plus Nef, Z-Lyte FRET kinase assay; hit rate 0.68% among 220,000;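 active = Hck-Nef kinase inhibition above about 50%, limit read from the data; inactive = inhibition below that limit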;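 note: 0% = DMSO with Hck plus Nef and 100% = Hck alone without Nef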
Target sequence (P08631 whole entry, looked up): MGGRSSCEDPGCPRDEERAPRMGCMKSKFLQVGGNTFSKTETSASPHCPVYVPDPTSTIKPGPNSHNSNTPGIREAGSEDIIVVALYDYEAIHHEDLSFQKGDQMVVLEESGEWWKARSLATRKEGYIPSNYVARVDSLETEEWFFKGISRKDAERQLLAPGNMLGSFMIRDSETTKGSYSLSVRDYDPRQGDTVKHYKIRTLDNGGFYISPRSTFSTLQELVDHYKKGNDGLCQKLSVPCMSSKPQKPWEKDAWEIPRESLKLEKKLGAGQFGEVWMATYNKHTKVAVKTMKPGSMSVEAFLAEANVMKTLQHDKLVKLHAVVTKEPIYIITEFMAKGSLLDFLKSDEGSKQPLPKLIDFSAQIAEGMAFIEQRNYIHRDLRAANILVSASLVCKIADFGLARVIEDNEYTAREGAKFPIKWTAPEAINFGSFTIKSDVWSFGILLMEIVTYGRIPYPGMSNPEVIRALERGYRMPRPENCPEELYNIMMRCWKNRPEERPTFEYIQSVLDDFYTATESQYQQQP
Active calls of the source: *; nt = not tested or not shown; + = active, no number; [ ] = remark or other dose.

SMILES	14-3-3 Bad inh	Mcl-1 Bim block	Mcl1 Noxa PPI	Pf gamet viab	Mcl1-Bid inh	Hck-Nef inh
NC(=O)c1ccc(N2CCN(c3ccc(O)cc3)CC2)c([N+](=O)[O-])c1	-11	4	64*	-22	-38	3
O=C(c1ccccc1)c1nn(-c2ccc(Cl)cc2)c(=O)cc1C(F)(F)F	1	-1	-8	-15	-19	-7
Cc1cccc(S(=O)(=O)C(C#N)c2nc3ccccc3nc2N2CC(C)OC(C)C2)c1 (centres undefined)	73*	0	11	nt	-4	3
COc1cccc(CNC(=O)CSCc2cnn(-c3ccccc3)c2-n2cccc2)c1OC	20	-1	0	3	72*	5
O=C1NC(=Nc2ccc(O)cc2)S/C1=C\C=C\c1ccco1	7	nt	60*	15	-20	94*
Cc1ccc(C(=O)NC(=S)Nc2ccc(NC(=O)c3cccs3)cc2)cc1[N+](=O)[O-]	15	-6	42	7	52*	1
Cc1ccc(CSc2ccc(C(=O)N3CCOCC3)cc2[N+](=O)[O-])cc1	1	2	-1	11	4	17
Cc1cc(C(=O)CSc2nnc(-c3ccncc3)n2-c2ccccc2)c(C)n1C	-10	2	13	-6	51*	1
CCc1ccc(-n2c(SCC(=O)c3ccc4c(c3)NC(=O)CO4)nc3ccccc3c2=O)cc1	10	4	-22	-6	10	27
Cc1cc(N)ccc1-n1c(C)ccc1C	-7	0	26	-10	-204	-1
O=C1CCCC/C1=C/Nc1ccc(S(=O)(=O)Nc2ncccn2)cc1	-11	3	-10	nt	-74	0
Cc1c(OC(=O)CNC(=O)OC(C)(C)C)ccc2c3c(c(=O)oc12)CCC3	-6	3	13	-2	-18	64*
CCN1CCN(Cc2ccc(NC(=O)c3cc(NC(=O)c4ccno4)cc(OC)c3)cc2C(F)(F)F)CC1	-1	nt	17	nt	-25	25
COc1ccc(CNC(=O)C(c2ccncc2)N(C(=O)Cc2cccs2)c2cccnc2)cc1 (centres undefined)	-6	nt	4	1	-70	32
CC(=O)Nc1ccc(-c2csc(N/N=C\c3ccncc3)n2)cc1	6	nt	51*	-3	-32	12
Cc1ccc(CN2CCN(Cc3ccc4cccc(F)c4n3)CC2CCO)cc1 (centres undefined)	nt	nt	nt	-11	nt	nt
Cc1nc(N)sc1-c1csc(Nc2ncccn2)n1	89*	-1	87*	nt	91*	29
CCCCNC(=O)CCC(=O)Nc1ccc2nc(N3CCOCC3)cc(C)c2c1	17	0	16	-4	12	3
CC(C)S(=O)(=O)C1=NSC2=NC(=O)/C(=C\c3ccc(-c4cccc(C(=O)O)c4)o3)C(=N)N21	9	2	31	7	-25	30
Oc1cccc(C(=S)N2CCN(Cc3ccccc3)CC2)c1	-15	1	-3	33	-43	-23
c1ccc(-n2cccc2CNC2CCCCC2)cc1	70*	0	13	nt	-10	0
COc1ccccc1NC(=O)c1sc2ncn(Cc3ccc(C)cc3)c(=O)c2c1C	34	-3	14	nt	74*	29
CCC(=O)Oc1ccc2c(C)cc(=O)oc2c1C(=O)CC	5	nt	-2	16	-9	154*
Oc1c(C(c2ccccc2Cl)N2CCCC2)ccc2cccnc12 (centres undefined)	9	0	28	19	-3	31
CCn1nnc(NC(=O)c2cccc(-c3cc4ccccc4oc3=O)c2)n1	-6	-1	-15	nt	-7	3
O=C(Nc1ccc2c(c1)OCCO2)c1c(F)cccc1F	2	-1	-7	nt	4	0
Cc1cc(-n2c(=O)c(C#N)cc3c(=O)n4ccccc4nc32)no1	-4	0	33	nt	11	+
Cc1noc(NS(=O)(=O)c2ccc(NC(=O)CC34CC5CC(CC(Br)(C5)C3)C4)cc2)c1C	51	-2	17	nt	-28	0
COc1ccccc1Nc1nc(-c2sc(NC(=O)c3ccccc3)nc2C)cs1	20	0	26	nt	-32	1
COc1ccc(N=C(N)SCc2ccccn2)cc1	47	-2	42	nt	67*	1
